Experimental findings from the supplement of paper PMC12494721 are described below.

Counter-ions that a name gives are not always drawn.

The subject of one experiment is Ruminococcus gnavus DSM 108212. Nature of the experiment: growth (OD595) fold change vs plate DMSO controls (fold change (ratio)); higher = more growth. The following applies: incubation time: 27 h, anaerobic, 37 °C. In a few lines: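 The reported measure is growth: the fold change against the median of DMSO controls on the plate. Absorbance at 595 nm from anaerobic 96-well mGAM cultures grown for 27 h at 37 °C was blank-subtracted, corrected for background with 20 µM compound solutions in water, and converted to OD with a calibration factor of 5. Fold changes above 1.5 appear as NA, and values are the mean of 2 biological replicates.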
As to `NC[C@H]1O[C@H](O[C@H]2[C@H](O[C@@H]3O[C@H](CO)[C@@H](O)[C@H]3O)[C@@H](O)[C@H](N)C[C@@H]2N)[C@H](N)[C@@H](O)[C@@H]1O` [Ribostamycin sulfate salt] (20 µM), the growth is 1.2.

As for `CCOC(=O)C1=C[C@]2(CC)CCCN3CCc4c(n1c1ccccc41)[C@@H]32` [Vinpocetine] (20 µM), the growth was found to be 1.14. For `CCOC1O[C@H]([C@@H](COCc2ccccc2)OCc2ccccc2)[C@H](OCc2ccccc2)[C@H]1O` (some centres not stated) [Tribenoside] (20 µM), the growth worked out at 0.972. Same read-out and setting: with `NCCCC[C@H](N[C@@H](CCc1ccccc1)C(=O)O)C(=O)N1CCC[C@H]1C(=O)O` [Lisinopril] (20 µM) the figure was 0.922; with `CC(C)(C)NC[C@H](O)c1ccc(O)c(CO)c1` [Levalbuterol hydrochloride] (20 µM), 0.865; with `O=C(CCCl)NCc1ccccc1` [Beclamide] (20 µM), 1.07.

With `Cc1onc(-c2ccccc2Cl)c1C(=O)N[C@@H]1C(=O)N2[C@@H]1SC(C)(C)[C@@H]2C(=O)O` [Cloxacillin sodium salt] (20 µM), the growth turned out to be 0.171. The same measure, in the same setting: the figure for `CCN1CCCC1CNC(=O)c1cc(S(N)(=O)=O)ccc1OC` (configuration not stated) [Sulpiride] (20 µM) is 1.18; for `CCOc1ccc(NC(N)=O)cc1` [(4-Ethoxyphenyl)urea] (50 µM) it is 1.09. Turning to `O=C1OC(CN2CCOCC2)CN1/N=C/c1ccc([N+](=O)[O-])o1` (configuration not stated) [Furaltadone hydrochloride] (20 µM), the growth stood at 0.987. For the molecule `Cc1cc(N)c2ccccc2[n+]1CCCCCCCCCC[n+]1c(C)cc(N)c2ccccc21` [Dequalinium dichloride] (20 µM), the growth turned out to be 0.565. Same read-out and setting: with `Cc1ccc(C(=O)c2ccc(CC(=O)O)n2C)cc1` [Tolmetin sodium salt dihydrate] (20 µM) the figure was 0.976; with `CCCSc1nc(N[C@@H]2C[C@H]2c2ccc(F)c(F)c2)c2nnn([C@@H]3C[C@H](OCCO)[C@@H](O)[C@H]3O)c2n1` [Ticagrelor] (20 µM), 1.03; with `CNc1ncnc2c1ncn2[C@@H]1O[C@H](CO)[C@@H](O)[C@H]1O` [N6-methyladenosine] (20 µM), 0.955. `Cc1c(N(C)CS(=O)(=O)O)c(=O)n(-c2ccccc2)n1C` [Dipyrone sodium salt] (20 µM): the growth was 1.13.

As to `CN(c1nccc(=O)[nH]1)C1CCN(c2nc3ccccc3n2Cc2ccc(F)cc2)CC1` [Mizolastine] (20 µM), the growth is 1.24. The same measure, in the same setting: with `CC(CN(C)C)C(C)(O)Cc1ccc(Cl)cc1` (configuration not stated) [Clobutinol hydrochloride] (20 µM) the figure was 1.26; with `Oc1c(Cl)cc(Cl)c2cccnc12` [Chloroxine] (20 µM), 0.369.

Regarding `CC(=O)OCC(=O)[C@@]1(O)CC[C@H]2[C@@H]3CCC4=CC(=O)CC[C@]4(C)[C@@]3(F)[C@@H](O)C[C@@]21C` [Fludrocortisone acetate] (20 µM), the growth stood at 1.06. Same read-out and setting: with `CC1=C(C(=O)O)N2C(=O)[C@@H](NC(=O)[C@H](N)c3ccc(O)cc3)[C@H]2SC1` [Cefadroxil] (20 µM) the figure was 1.08. The same measure, in the same setting: with `OC[C@H]1O[C@@](CO)(O[C@H]2O[C@H](CO)[C@@H](O)[C@H](O)[C@H]2O)[C@@H](O)[C@@H]1O` [Sucrose] (50 µM) the figure was 1.12; with `CCN(CC)CCOC(=O)C(c1ccccc1)C1CCCCC1` (configuration not stated) [Drofenine hydrochloride] (20 µM), 0.939.

In the case of `CN(C)CCCN1c2ccccc2Sc2ccccc21` [Promazine hydrochloride] (20 µM), the growth was found to be 1.

As for `CCc1cccc(CC)c1NC(=O)CN(CC(=O)O)CC(=O)O` [Etifenin] (20 µM), the growth came out at 1.1. On the same count and under the same terms, the figure for `CC(Cc1cccc(C(F)(F)F)c1)NCCOC(=O)c1ccccc1` (configuration not stated) [Benfluorex] (20 µM) is 0.795; for `Cn1c(=O)c2c(ncn2C)n(C)c1=O` [Caffeine] (20 µM) it is 0.963; for `O=c1[nH]c(=O)n([C@H]2C[C@H](O)[C@@H](CO)O2)cc1C(F)(F)F` [Trifluridine] (20 µM) it is 0.913. Same read-out and setting: the figure for `CCOC(=O)NNc1nncc2ccccc12` [Todralazine hydrochloride] (20 µM) is 1.

The next experiment deals with Klebsiella aerogenes DSM 30053. Nature of the experiment: fold change of Histamine concentration vs plate DMSO controls (fold change (ratio)); higher = more amine produced, active = hit call of the paper (significant change in both replicates, either direction). The following applies: incubation time: 27 h, anaerobic, 37 °C. Put shortly: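 Extracts of whole anaerobic mGAM cultures were analysed for amines by LC–triple-quadrupole MS with dynamic MRM and external calibration curves, with drift corrected within batch. Four gut strains were grown at 37 °C for 27 h in 80 µL wells with compounds at 20 µM final, sweeteners at 50 µM final. Each value expresses fold change over plate DMSO controls. The average of 2 biological replicates is shown.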
`CC(N)(Cc1ccc(O)c(O)c1)C(=O)O` (configuration not stated) [(L) Methyldopa] (20 µM): the “fold change of Histamine concentration” value is 1.06 (inactive). As to `CN[C@@H]1[C@H](O[C@H]2[C@H](O[C@H]3[C@H](O)[C@@H](O)[C@H](N=C(N)N)[C@@H](O)[C@@H]3N=C(N)N)O[C@@H](C)[C@]2(O)C=O)O[C@@H](CO)[C@H](O)[C@H]1O` [Streptomycin sulfate] (20 µM), the “fold change of Histamine concentration” value is 0.988 (inactive). Consider `CCOC(=O)c1ccc(OC(=O)CCCCCNC(=N)N)cc1` [Gabexate mesilate] (20 µM), for which the “fold change of Histamine concentration” value is 0.978 (inactive). Still for that read-out and setting: the figure for `NS(=O)(=O)c1cc(C(=O)O)c(NCc2ccco2)cc1Cl` [Furosemide] (20 µM) is 0.987 (inactive); for `CC(C)(Oc1ccc(Cl)cc1)C(=O)O` [Clofibric acid] (20 µM) it is 1.12 (inactive); for `Cc1ccc(C(C)NC(=O)[C@@H](NC(=O)OC(C)C)C(C)C)cc1` (some centres not stated) (20 µM) it is 1.02 (inactive). The same measure, in the same setting: the figure for `COC(c1ccccc1)(c1ccccc1)[C@H](Oc1nc(C)cc(C)n1)C(=O)O` [Ambrisentan] (20 µM) is 1.07 (inactive). As for `CN1CCN(CCCN2c3ccccc3Sc3ccc(C(F)(F)F)cc32)CC1` [Trifluoperazine dihydrochloride] (20 µM), the “fold change of Histamine concentration” value is 0.886 (inactive). The same measure, in the same setting: with `C[N+](C)(CCOc1ccccc1)Cc1ccccc1.O=C([O-])c1cc2ccccc2cc1O` [Bephenium hydroxynaphthoate] (20 µM) the figure was 1.04 (inactive); with `c1ccc2cc3c(ccc4ccccc43)cc2c1` [Benz[a]anthracene] (20 µM), 1.07 (inactive); with `C[C@H]1C[C@H]2[C@@H]3CCC4=CC(=O)C=C[C@]4(C)[C@@]3(F)[C@@H](O)C[C@]2(C)[C@@]1(O)C(=O)CO` [Betamethasone] (20 µM), 0.976 (inactive). Same read-out and setting: with `NC[C@H]1O[C@H](O[C@H]2[C@H](O[C@@H]3O[C@H](CO)[C@@H](O)[C@H]3O)[C@@H](O)[C@H](N)C[C@@H]2N)[C@H](N)[C@@H](O)[C@@H]1O` [Ribostamycin sulfate salt] (20 µM) the figure was 0.975 (inactive); with `CCOC(=O)C1=C[C@]2(CC)CCCN3CCc4c(n1c1ccccc41)[C@@H]32` [Vinpocetine] (20 µM), 0.922 (inactive). Same read-out and setting: with `CCOC1O[C@H]([C@@H](COCc2ccccc2)OCc2ccccc2)[C@H](OCc2ccccc2)[C@H]1O` (some centres not stated) [Tribenoside] (20 µM) the figure was 1.06 (inactive). As to `NCCCC[C@H](N[C@@H](CCc1ccccc1)C(=O)O)C(=O)N1CCC[C@H]1C(=O)O` [Lisinopril] (20 µM), the “fold change of Histamine concentration” value was 0.911 (inactive). For the molecule `CC(C)(C)NC[C@H](O)c1ccc(O)c(CO)c1` [Levalbuterol hydrochloride] (20 µM), the “fold change of Histamine concentration” value was 0.991 (inactive).

Regarding `O=C(CCCl)NCc1ccccc1` [Beclamide] (20 µM), the “fold change of Histamine concentration” value was 1.03 (inactive).

On to `Cc1onc(-c2ccccc2Cl)c1C(=O)N[C@@H]1C(=O)N2[C@@H]1SC(C)(C)[C@@H]2C(=O)O` [Cloxacillin sodium salt] (20 µM), for which the “fold change of Histamine concentration” value was 0.987 (inactive). Turning to `CCN1CCCC1CNC(=O)c1cc(S(N)(=O)=O)ccc1OC` (configuration not stated) [Sulpiride] (20 µM), the “fold change of Histamine concentration” value was 1.05 (inactive). For `CCOc1ccc(NC(N)=O)cc1` [(4-Ethoxyphenyl)urea] (50 µM), the “fold change of Histamine concentration” value was 0.964 (inactive).

In the case of `O=C1OC(CN2CCOCC2)CN1/N=C/c1ccc([N+](=O)[O-])o1` (configuration not stated) [Furaltadone hydrochloride] (20 µM), the “fold change of Histamine concentration” value was 0.938 (inactive). On to `Cc1cc(N)c2ccccc2[n+]1CCCCCCCCCC[n+]1c(C)cc(N)c2ccccc21` [Dequalinium dichloride] (20 µM), for which the “fold change of Histamine concentration” value is 0.873 (inactive). The same measure, in the same setting: the figure for `Cc1ccc(C(=O)c2ccc(CC(=O)O)n2C)cc1` [Tolmetin sodium salt dihydrate] (20 µM) is 1.05 (inactive); for `CCCSc1nc(N[C@@H]2C[C@H]2c2ccc(F)c(F)c2)c2nnn([C@@H]3C[C@H](OCCO)[C@@H](O)[C@H]3O)c2n1` [Ticagrelor] (20 µM) it is 0.977 (inactive). The same measure, in the same setting: with `CNc1ncnc2c1ncn2[C@@H]1O[C@H](CO)[C@@H](O)[C@H]1O` [N6-methyladenosine] (20 µM) the figure was 1.03 (inactive).

As to `Cc1c(N(C)CS(=O)(=O)O)c(=O)n(-c2ccccc2)n1C` [Dipyrone sodium salt] (20 µM), the “fold change of Histamine concentration” value was 0.958 (inactive). Same read-out and setting: with `CN(c1nccc(=O)[nH]1)C1CCN(c2nc3ccccc3n2Cc2ccc(F)cc2)CC1` [Mizolastine] (20 µM) the figure was 1.03 (inactive). On the same count and under the same terms, with `CC(CN(C)C)C(C)(O)Cc1ccc(Cl)cc1` (configuration not stated) [Clobutinol hydrochloride] (20 µM) the figure was 1.03 (inactive). Take `Oc1c(Cl)cc(Cl)c2cccnc12` [Chloroxine] (20 µM): the “fold change of Histamine concentration” value is 0.921 (inactive). Still for that read-out and setting: with `CC(=O)OCC(=O)[C@@]1(O)CC[C@H]2[C@@H]3CCC4=CC(=O)CC[C@]4(C)[C@@]3(F)[C@@H](O)C[C@@]21C` [Fludrocortisone acetate] (20 µM) the figure was 1.01 (inactive); with `CC1=C(C(=O)O)N2C(=O)[C@@H](NC(=O)[C@H](N)c3ccc(O)cc3)[C@H]2SC1` [Cefadroxil] (20 µM), 1.08 (inactive); with `OC[C@H]1O[C@@](CO)(O[C@H]2O[C@H](CO)[C@@H](O)[C@H](O)[C@H]2O)[C@@H](O)[C@@H]1O` [Sucrose] (50 µM), 0.917 (inactive). Still for that read-out and setting: with `CCN(CC)CCOC(=O)C(c1ccccc1)C1CCCCC1` (configuration not stated) [Drofenine hydrochloride] (20 µM) the figure was 1.03 (inactive); with `CN(C)CCCN1c2ccccc2Sc2ccccc21` [Promazine hydrochloride] (20 µM), 1.05 (inactive).
